Source: PubChem BioAssay
Sampled rows, rich in hits. Any-hit rate of the full collection: about 21%.
MRP reversal – MRP-mediated drug resistance reversal. H69AR cells + 2 uM doxorubicin, CellTiter-Glo, 72 h. differential viability (reversal), % at 10 µM. 0.04% of 85,000 active;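 active = viability drop by adding the cancer drug above about 55%, with treated viability meeting a 40% cutoff, limit read from the data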;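 also: larger differential means the compound sensitizes cells more to doxorubicin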
MRP1 act – MRP-1 activation | H69AR cells + doxorubicin, viability rescue, CellTiter-Glo | viability increase, % at 10 µM | 0.61% of 140,000 active | AID 799;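 active = viability gain under doxorubicin at or above a set limit, the compound median plus 3 SD, cut at about 4.7% in these data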;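 also: MRP-1 overexpressing cells given doxorubicin 25 µM after compound pretreatment; 18-22 h compound pretreatment then 72 h with doxorubicin before readout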
CYP2C19 inh – blocks human cytochrome P450 2C19; CYP2C19 Supersomes, luciferin-H EGE luminescence, 30 min; inhibition, % at 5 µM; 21% of 96,000 active; AID 778;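 active = CYP2C19 inhibition above a set limit at 5 µM in the primary screen, cut at about 50% in these data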
Target sequence (P33261 whole entry, looked up): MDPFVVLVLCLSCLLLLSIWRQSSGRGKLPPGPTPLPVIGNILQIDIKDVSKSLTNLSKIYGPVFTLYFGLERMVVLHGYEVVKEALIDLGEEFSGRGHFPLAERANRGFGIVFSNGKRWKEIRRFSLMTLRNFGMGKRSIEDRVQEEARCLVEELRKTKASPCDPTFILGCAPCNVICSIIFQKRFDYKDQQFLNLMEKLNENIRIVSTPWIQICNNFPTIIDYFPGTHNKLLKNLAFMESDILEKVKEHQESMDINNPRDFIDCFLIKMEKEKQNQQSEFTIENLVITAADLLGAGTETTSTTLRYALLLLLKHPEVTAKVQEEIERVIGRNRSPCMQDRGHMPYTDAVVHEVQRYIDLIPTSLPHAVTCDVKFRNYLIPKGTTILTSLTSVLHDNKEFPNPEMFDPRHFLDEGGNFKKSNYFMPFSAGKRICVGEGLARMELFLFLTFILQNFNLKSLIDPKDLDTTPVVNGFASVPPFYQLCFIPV
CYP2C9 activ – CYP2C9 (human) activation; P11712; recombinant CYP2C9, luciferin-H conversion, luminescence; active compounds read high; factor 1 = untreated enzyme, 0 = blocked; activation factor at 5 µM; 1.4% of 96,000 active; AID 1024;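 active = activation factor of 2 or more for CYP2C9 at a 5 µM dose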
CYP2C19 act – cytochrome P450 2C19 (human) activation; P33261; recombinant CYP2C19, luciferin-H EGE luminescence; active compounds read high; 0 = fully inhibited enzyme, 1 = untreated enzyme; 96,000 tested, under 10 active; activation factor at 5 µM; AID 1025;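 active = activation factor of at least 2 at 5 µM in the primary screen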
CYP2C9 inh – human CYP2C9 inhibition. P11712. CYP2C9 Supersomes, luciferin-H conversion, luminescence. inhibition, % at 5 µM. 20% of 96,000 active;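 active = blocking of liver enzyme CYP2C9 beyond about 50% at 5 µM, limit read from the data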
Large screens that a line does not name were inactive.

COc1ccc(-n2c(N)c(C(=O)NCC3CCCO3)c3nc4ccccc4nc32)c(OC)c1 (stereo unspecified)	CYP2C9 inh 55.3
Nn1c(SCc2nc3ccccc3[nH]2)nnc1-c1ccccc1	none
O=C(NCc1cc(C(F)(F)F)cc(C(F)(F)F)c1)C1CC(c2c(Cl)cccc2Cl)=NO1 (stereo unspecified)	CYP2C19 inh 62, CYP2C9 inh 77 (no result: MRP reversal)
Clc1cc(Br)ccc1OCCCNCc1ccccc1	none (no result: MRP reversal, CYP2C19 inh, CYP2C9 activ, CYP2C19 act, CYP2C9 inh)
CN(C)S(=O)(=O)c1cccc(NC(=S)Nc2ccc(Cl)cc2Cl)c1	CYP2C19 inh 71.0, CYP2C9 inh 67.1 (no result: MRP reversal)
Cn1cc(S(=O)(=O)NCc2ccco2)c(=O)n(C)c1=O	none
CCOC(=O)c1ccccc1NC(=O)/C(C)=C/C(=O)O	none (no result: MRP reversal)
COc1ccc(NC(=O)C2CCCN2S(=O)(=O)c2ccc3c(c2)CCC(=O)N3)cc1Cl (stereo unspecified)	CYP2C9 inh 65
CCOC(=O)c1cc(Br)c(=O)n2ccccc12	none (no result: MRP reversal)
Cc1ccc(Cl)cc1NC(=O)c1ccccc1OCC(=O)Nc1ccc(Cl)cc1	none (no result: MRP reversal, CYP2C19 inh, CYP2C9 activ, CYP2C19 act, CYP2C9 inh)
O=C(CN1C(=O)c2cccc3cccc(c23)C1=O)N1CCN(Cc2ccc3c(c2)OCO3)CC1	CYP2C9 inh 55 (no result: MRP reversal)
O=C(NCC(=O)N(Cc1ccco1)C(C(=O)NC1CCCC1)c1cccnc1)c1cccs1 (stereo unspecified)	CYP2C9 inh 86
O=C(CSc1nnc(-c2ccco2)n1Cc1ccco1)NCc1ccccc1	CYP2C19 inh 66, CYP2C9 inh 85
CCN(c1ccccc1)S(=O)(=O)c1cc(OC)ccc1OC	CYP2C19 inh 90, CYP2C9 inh 69
COc1ccccc1Cn1nnc2c(=O)[nH]c(C3CCN(C(=O)c4ccc(C)cc4)CC3)nc21	CYP2C9 inh 66
CC(OC(=O)c1ccc2c(=O)n3c(nc2c1)CCCCC3)C(=O)Nc1ncc(Cl)cc1Cl (stereo unspecified)	none (no result: MRP reversal, CYP2C19 inh, CYP2C9 activ, CYP2C19 act, CYP2C9 inh)
Cc1ccc(C(=O)N2CCN(c3ccc(NC(=O)c4ccc(Br)o4)cc3)CC2)cc1	CYP2C9 inh 50.2
COc1ccc(Cl)cc1NS(=O)(=O)c1ccc(S(=O)(=O)N2CCCC2)cc1	none
Cc1cc(C(=O)NCCCn2ccnc2)cs1	CYP2C19 inh 88, CYP2C9 inh 66
CSc1nc2c(c(-c3ccccc3)c1C#N)CCC2	none (no result: MRP1 act, CYP2C19 inh, CYP2C9 activ, CYP2C19 act, CYP2C9 inh)
Cc1cccc2cc(C#N)c(NCCNC(=O)NC3CCCCC3)nc12	none
O=C(NC1CCCCC1)NC1CC2CCC(C1)N2Cc1nnnn1Cc1ccc2c(c1)OCO2 (stereo unspecified)	none
Cc1nn(-c2ccccc2)c(Cl)c1C1C(C#N)=C(N)Oc2c1c(C)nn2-c1ccccc1 (stereo unspecified)	CYP2C19 inh 80.7, CYP2C9 inh 91.2
COc1cc(NC(=O)Cc2ccccc2)cc(OC)c1	CYP2C19 inh 94
Cc1c(C(=O)NCCC2=CCCCC2)cccc1[N+](=O)[O-]	none (no result: MRP reversal)
O=C(CSc1n[nH]c(-c2cccs2)n1)NCc1ccc2c(c1)OCO2	CYP2C19 inh 85, CYP2C9 inh 97
O=C1OC(Nc2ccc(F)cc2F)c2ccccc21 (stereo unspecified)	none
c1ccc(-n2nnnc2OCCOc2nnnn2-c2ccccc2)cc1	none
CCOc1ccc(C2/C(=C(/O)c3ccc(Cl)cc3)C(=O)C(=O)N2CCCN(C)C)cc1OC (stereo unspecified)	none (no result: MRP1 act)
CCOc1cc(C(=S)N2CCC(O)CC2)ccc1OS(=O)(=O)c1ccc(Br)cc1	CYP2C19 inh 86.7, CYP2C9 inh 67.5 (no result: MRP reversal)
COc1ccccc1CNC(=O)COC(=O)Cc1ccc(Cl)cc1	none (no result: MRP reversal, CYP2C19 inh, CYP2C9 activ, CYP2C19 act, CYP2C9 inh)
Cc1ccc(S(=O)(=O)N2c3ccccc3NC(=O)CC2C)cc1 (stereo unspecified)	none (no result: MRP reversal)
O=C(NCCOc1ccccc1)c1ncn[nH]1	none
NS(=O)(=O)c1ccc(CCNC(=O)CCC2COc3ccccc3O2)cc1 (stereo unspecified)	none (no result: CYP2C19 inh, CYP2C9 activ, CYP2C19 act, CYP2C9 inh)
O=C(CC1(O)C(=O)N(CCc2ccccc2)c2ccccc21)c1ccco1 (stereo unspecified)	CYP2C19 inh 70.8, CYP2C9 inh 74.0
CCCCCNc1c(C(=O)OCC)c(=O)[nH]c2ccccc12	none
Cc1cccc(OCCn2c(=O)sc3ccccc32)c1	none (no result: CYP2C19 inh, CYP2C9 activ, CYP2C19 act, CYP2C9 inh)
CN1CCN(S(=O)(=O)c2ccc3c4c(cccc24)C(=O)N3)CC1	CYP2C19 inh 55.1
COc1ccc(CCNC(=O)C2CCN(S(=O)(=O)c3cccc4nsnc34)CC2)cc1OC	none
CCNc1nc2c(c(=O)[nH]c(=O)n2C)n1Cc1ccc(F)cc1	none (no result: MRP reversal)
